We go through 4 compounds from PubChem BioAssay (EPA / NIEHS).

Calls of active or inactive are those of the source. Rule for the calls: active = hit-call score of the fitted dose curve at least 0.9, where 1 is the maximum; inactive = score below 0.9.

Details in all cases: mRNA level, 48 h; actives raise or lower the signal
Read-out in assay [1]: Alkaline Phosphatase, Placental (ALPP) gene, ALPP (gene 250)
Kind of assay: LTEA_HepaRG_ALPP: Life Technologies and Expression Analysis (LTEA) Assay for Alkaline Phosphatase, Placental (ALPP) gene using HepaRG (AID 2283468). In outline:
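qRT-PCR readout of ALPP mRNA (Fluidigm TaqMan), normalized to ACTB/GAPDH/POLR2A, after 48 h chemical exposure of HepaRG cells; 8-point half-log series, top 100 uM, 0.5% DMSO vehicle. Bidirectional curve fit versus DMSO baseline.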

Read-out in assay [2]: Bcl-2 (BAD) gene, BAD (gene 572)
Kind of assay: LTEA_HepaRG_BAD: Life Technologies and Expression Analysis (LTEA) Assay for Bcl-2 (BAD) gene using HepaRG (AID 2283469). The gist of the method:
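Differentiated HepaRG cells were exposed in duplicate in 0.5% DMSO for 48 h to eight-point half-log concentrations up to 100 uM. BAD mRNA was measured by Fluidigm TaqMan qRT-PCR, normalized to ACTB, GAPDH and POLR2A, and fitted bidirectionally against DMSO.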

Read-out in assay [3]: Bcl-2 (BAX) gene, BAX (gene 581)
The assay is described as follows: LTEA_HepaRG_BAX: Life Technologies and Expression Analysis (LTEA) Assay for Bcl-2 (BAX) gene using HepaRG (AID 2283470). In outline:
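Differentiated human HepaRG cells, plated 48 h then switched to serum-free induction medium, were exposed 48 h to 8 half-log concentrations up to 100 uM in 0.5% DMSO; BAX mRNA measured by qRT-PCR, normalized to ACTB, GAPDH, POLR2A.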

Read-out in assay [4]: adenosine kinase (ADK) gene, ADK (gene 132)
Kind of assay: LTEA_HepaRG_ADK: Life Technologies and Expression Analysis (LTEA) Assay for adenosine kinase (ADK) gene using HepaRG (AID 2283471). The gist of the method:
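ADK expression quantified by qRT-PCR, normalised to three housekeeping genes, after 48 h exposure of HepaRG cells to eight concentrations (top 100 uM, half-log steps, duplicate, 0.5% DMSO). Up- or down-regulation fitted relative to vehicle.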

Read-out in assay [5]: Alpha-fetoprotein (AFP) gene, AFP (gene 174)
The assay is described as follows: LTEA_HepaRG_AFP: Life Technologies and Expression Analysis (LTEA) Assay for Alpha-fetoprotein (AFP) gene using HepaRG (AID 2283472). The gist of the method: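 Human HepaRG cells plated 48 h, then switched to serum-free induction medium and exposed in duplicate for 48 h to 8-point half-log series from 100 uM in 0.5% DMSO. AFP mRNA by qRT-PCR, normalized to ACTB, GAPDH, POLR2A; bidirectional fit versus DMSO.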

Read-out in the next assay: BCL2L11 (gene 10018)
The assay is described as follows: LTEA_HepaRG_BCL2L11: Life Technologies and Expression Analysis (LTEA) Assay for Bcl-2 (BCL2L11) gene using HepaRG (AID 2283473). In outline:
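HepaRG, 48 h exposure, 8-pt half-log series from 100 uM in 0.5% DMSO, duplicates; qRT-PCR (Fluidigm TaqMan) for BCL2L11, housekeeping-normalized; bidirectional curve fit relative to DMSO baseline.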

Read-out in assay [6]: Apolipoprotein A-V (APOA5) gene, APOA5 (gene 116519)
Kind of assay: LTEA_HepaRG_APOA5: Life Technologies and Expression Analysis (LTEA) Assay for Apolipoprotein A-V (APOA5) gene using HepaRG (AID 2283474). The gist of the method:
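HepaRG, 48 h chemical exposure in serum-free induction medium, 8-pt half-log series (top 100 uM), 0.5% DMSO vehicle, duplicates. Readout: APOA5 mRNA by qRT-PCR, housekeeping-normalized; bidirectional fit vs DMSO baseline.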

Read-out in assay [7]: Apoptosis regulator Bcl-2 (Homo sapiens) (UniProt P10415)
Kind of assay: LTEA_HepaRG_BCL2: Life Technologies and Expression Analysis (LTEA) Assay for Bcl-2 gene using HepaRG (AID 2283475). The gist of the method: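 Differentiated HepaRG cells in serum-free induction medium were exposed for 48 h to eight half-log concentrations up to 100 uM in 0.5% DMSO, in duplicate. BCL2 mRNA was quantified by TaqMan qRT-PCR normalised to ACTB, GAPDH and POLR2A, with bidirectional fitting versus DMSO.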

Read-out in the next assay: Caspase-3 (Homo sapiens) (UniProt P42574)
Kind of assay: LTEA_HepaRG_CASP3: Life Technologies and Expression Analysis (LTEA) Assay for cysteine-aspartic acid protease (CASP3) using HepaRG (AID 2283477). In outline:
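HepaRG, 48 h exposure, 8 conc. (top 100 uM, half-log steps, duplicate), 0.5% DMSO vehicle; qRT-PCR of CASP3 transcript, housekeeping-normalised (ACTB/GAPDH/POLR2A); bidirectional curve fit vs DMSO baseline.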

Read-out in assay [8]: Cytochrome P450 (CYP24A1), CYP24A1 (gene 1591)
Kind of assay: LTEA_HepaRG_CYP24A1: Life Technologies and Expression Analysis (LTEA) Assay for Cytochrome P450 (CYP24A1) using HepaRG (AID 2283478). In outline: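 qRT-PCR read-out: CYP24A1 transcript levels normalized to three housekeeping genes, bidirectional curve fits against 0.5% DMSO baseline. Human HepaRG cells treated 48 h with chemicals at eight concentrations from 100 uM in half-log steps.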

Read-out in assay [9]: Cytochrome P450 (CYP1A2), CYP1A2 (gene 1544)
The assay is described as follows: LTEA_HepaRG_CYP1A2: Life Technologies and Expression Analysis (LTEA) Assay for Cytochrome P450 (CYP1A2) using HepaRG (AID 2283479). The gist of the method:
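HepaRG, 48 h exposure, top 100 uM, half-log 8-pt, 0.5% DMSO vehicle, duplicates. Readout: TaqMan qRT-PCR of CYP1A2 mRNA, housekeeping-normalized (ACTB/GAPDH/POLR2A). Gain/loss fit relative to DMSO baseline.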

Read-out in assay [10]: cysteine-aspartic acid protease (CASP8), CASP8 (gene 841)
The assay is described as follows: LTEA_HepaRG_CASP8: Life Technologies and Expression Analysis (LTEA) Assay for cysteine-aspartic acid protease (CASP8) using HepaRG (AID 2283480). In outline:
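Differentiated HepaRG cells in serum-free induction medium, 48 h exposure, eight-point half-log series from 100 uM in 0.5% DMSO, duplicates. CASP8 mRNA by qRT-PCR, normalized to ACTB, GAPDH, POLR2A; bidirectional fit versus DMSO.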

Read-out in assay [11]: Cytochrome P450 (CYP2B6), CYP2B6 (gene 1555)
The assay is described as follows: LTEA_HepaRG_CYP2B6: Life Technologies and Expression Analysis (LTEA) Assay for Cytochrome P450 (CYP2B6) using HepaRG (AID 2283481). In outline:
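Read-out is CYP2B6 mRNA by TaqMan qRT-PCR, normalized to three housekeeping genes and fitted bidirectionally against 0.5% DMSO baseline. Human HepaRG cells received test chemicals for 48 h, top concentration 100 uM, half-log dilutions.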

Read-out in assay [12]: Cytochrome P450 2C19 (Homo sapiens) (UniProt P33261)
Kind of assay: LTEA_HepaRG_CYP2C19: Life Technologies and Expression Analysis (LTEA) Assay for CYP2C19 using HepaRG (AID 2283482). The gist of the method: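 HepaRG, 48 h chemical exposure, 8-pt half-log series from 100 uM in 0.5% DMSO, duplicates. Readout: CYP2C19 mRNA by TaqMan qRT-PCR, housekeeping-normalized. Bidirectional fit vs DMSO baseline; phenobarbital 1mM as induction control.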

Read-out in the next assay: CYP2C8 (gene 1558)
Kind of assay: LTEA_HepaRG_CYP2C8: Life Technologies and Expression Analysis (LTEA) Assay for CYP2C8 using HepaRG (AID 2283483). In outline: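 Differentiated HepaRG cells in serum-free induction medium exposed 48 h in duplicate to 8 half-log concentrations from 100 uM in 0.5% DMSO. CYP2C8 mRNA by qRT-PCR normalized to ACTB, GAPDH, POLR2A; bidirectional fit versus DMSO.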

Read-out in a further assay: CYP2C9 (gene 1559)
Kind of assay: LTEA_HepaRG_CYP2C9: Life Technologies and Expression Analysis (LTEA) Assay for CYP2C9 using HepaRG (AID 2283484). In outline:
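Differentiated human HepaRG cells in serum-free induction medium were exposed 48 h to chemicals in 8-point half-log series from 100 uM (0.5% DMSO), in duplicate. CYP2C9 mRNA was measured by qRT-PCR, normalized to ACTB/GAPDH/POLR2A, with bidirectional fitting versus DMSO.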

Read-out in a further assay: CYP2E1 (gene 1571)
Kind of assay: LTEA_HepaRG_CYP2E1: Life Technologies and Expression Analysis (LTEA) Assay for CYP2E1 using HepaRG (AID 2283485). The gist of the method: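 HepaRG cells in serum-free induction medium exposed 48 h to test chemicals, 8 half-log concentrations up to 100 uM in 0.5% DMSO, duplicate. CYP2E1 mRNA by qRT-PCR, normalized to ACTB, GAPDH, POLR2A; bidirectional fit versus DMSO.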

Read-out in a further assay: CYP4A11 (gene 1579)
The assay is described as follows: LTEA_HepaRG_CYP4A11: Life Technologies and Expression Analysis (LTEA) Assay for CYP4A11 using HepaRG (AID 2283486). In outline:
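CYP4A11 transcript levels were quantified by TaqMan qRT-PCR after HepaRG human liver cells were treated for 48 hours with test chemicals (top 100 uM, half-log dilutions, 0.5% DMSO). Gain or loss of signal was fitted relative to DMSO.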

Read-out in assay [13]: Cytochrome P450 3A4 (Homo sapiens) (UniProt P08684)
The assay is described as follows: LTEA_HepaRG_CYP3A4: Life Technologies and Expression Analysis (LTEA) Assay for CYP3A4 using HepaRG (AID 2283487). The gist of the method: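 Differentiated HepaRG cells, plated 48 h, then dosed 48 h in serum-free induction medium with 0.5% DMSO, 8 half-log concentrations up to 100 uM, duplicate. CYP3A4 mRNA by qRT-PCR, normalized to ACTB/GAPDH/POLR2A; bidirectional fit versus DMSO.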

Apoptosis regulator Bcl-2 (Homo sapiens), sequence (P10415 whole entry, looked up): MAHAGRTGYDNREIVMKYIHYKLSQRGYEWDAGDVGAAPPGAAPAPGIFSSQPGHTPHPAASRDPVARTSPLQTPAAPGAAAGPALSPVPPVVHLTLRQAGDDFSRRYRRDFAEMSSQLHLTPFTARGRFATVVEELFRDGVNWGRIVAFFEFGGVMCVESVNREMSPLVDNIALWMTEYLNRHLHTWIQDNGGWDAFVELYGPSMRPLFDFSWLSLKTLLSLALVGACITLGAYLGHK
Cytochrome P450 3A4 (Homo sapiens), sequence (P08684 whole entry, looked up): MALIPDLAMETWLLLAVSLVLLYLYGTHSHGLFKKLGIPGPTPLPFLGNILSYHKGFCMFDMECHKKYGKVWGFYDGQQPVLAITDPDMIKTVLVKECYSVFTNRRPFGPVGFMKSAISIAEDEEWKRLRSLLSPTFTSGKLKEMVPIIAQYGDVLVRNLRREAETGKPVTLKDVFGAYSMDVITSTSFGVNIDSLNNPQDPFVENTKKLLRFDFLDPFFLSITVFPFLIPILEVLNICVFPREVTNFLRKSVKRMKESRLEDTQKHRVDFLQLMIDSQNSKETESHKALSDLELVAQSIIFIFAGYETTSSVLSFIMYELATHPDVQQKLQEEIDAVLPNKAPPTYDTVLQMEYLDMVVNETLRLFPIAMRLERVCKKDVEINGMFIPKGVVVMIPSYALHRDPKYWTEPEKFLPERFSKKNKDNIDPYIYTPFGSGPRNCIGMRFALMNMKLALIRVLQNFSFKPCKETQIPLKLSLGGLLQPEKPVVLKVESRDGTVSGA
Caspase-3 (Homo sapiens), sequence (P42574 whole entry, looked up): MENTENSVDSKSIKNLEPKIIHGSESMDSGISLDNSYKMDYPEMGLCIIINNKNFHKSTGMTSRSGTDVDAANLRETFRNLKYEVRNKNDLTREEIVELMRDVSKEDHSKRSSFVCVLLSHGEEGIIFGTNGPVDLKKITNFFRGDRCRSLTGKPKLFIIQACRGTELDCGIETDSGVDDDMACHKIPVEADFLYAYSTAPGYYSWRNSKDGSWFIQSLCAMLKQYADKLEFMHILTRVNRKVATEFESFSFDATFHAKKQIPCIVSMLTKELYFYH
Cytochrome P450 2C19 (Homo sapiens), sequence (P33261 whole entry, looked up): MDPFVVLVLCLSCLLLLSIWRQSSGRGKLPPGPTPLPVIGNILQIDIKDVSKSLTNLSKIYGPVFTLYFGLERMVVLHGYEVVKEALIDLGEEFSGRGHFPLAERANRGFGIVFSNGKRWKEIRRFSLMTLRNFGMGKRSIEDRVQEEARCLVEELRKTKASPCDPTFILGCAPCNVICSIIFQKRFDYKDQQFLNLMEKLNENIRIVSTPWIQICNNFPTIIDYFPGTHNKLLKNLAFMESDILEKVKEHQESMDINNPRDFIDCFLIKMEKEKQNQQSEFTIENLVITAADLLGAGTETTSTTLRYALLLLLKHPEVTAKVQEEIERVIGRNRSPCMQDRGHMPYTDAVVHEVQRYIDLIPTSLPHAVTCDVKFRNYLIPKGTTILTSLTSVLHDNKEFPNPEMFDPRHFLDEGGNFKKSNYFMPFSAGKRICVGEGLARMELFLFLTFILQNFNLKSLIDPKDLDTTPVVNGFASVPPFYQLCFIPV

Regarding `ClC(Cl)=C(c1ccc(Cl)cc1)c1ccc(Cl)cc1`, the call (in assay [1]; in [2]; in assay [3]; in assay [4]; in [5]; with BCL2L11 (gene 10018)) was inactive. In addition, the compound was called inactive (in assay [6]; in [7]; in the assay with Caspase-3 (Homo sapiens); in [8]; in assay [9]; in assay [10]). Also, the compound was classed as inactive in the assay with CYP2C9 (gene 1559) and with CYP4A11 (gene 1579). Also, the AC50 in assay [11] was 1.59 µM (active); in [12] it was 7.61 µM (active); with CYP2C8 (gene 1558), 3.63 µM (active); with CYP2E1 (gene 1571), 50.7 µM (active); in [13], 7.4 µM (active).
Turning to `ClC1=C(Cl)[C@]2(Cl)[C@@H]3[C@@H]4C[C@@H]([C@H]5O[C@@H]45)[C@@H]3[C@@]1(Cl)C2(Cl)Cl`, the compound was called inactive (in [1]; in assay [2]; in [3]; in the assay with BCL2L11 (gene 10018); in assay [6]; in [8]). For the same compound, the result (in assay [9]; in assay [10]; in the assay with CYP2C9 (gene 1559)) was inactive. The AC50 was 0.0386 µM (active) in assay [4]; 0.0145 µM (active) in assay [5]; 50 µM (active) in assay [7]; 0.0261 µM (active) in the assay with Caspase-3 (Homo sapiens); 1.58 µM (active) in assay [11]; 12.3 µM (active) in [12]. Also, the AC50 with CYP2E1 (gene 1571) is 22.4 µM (active); with CYP4A11 (gene 1579), 31.5 µM (active).
For `CC1=C2C[C@H]3[C@@H](CC=C4C[C@@H](O)CC[C@@]43C)[C@@H]2CC[C@]12O[C@@H]1C[C@H](C)CN[C@H]1[C@H]2C`, the compound was classed as inactive (in [1]; in assay [2]; in assay [3]; in assay [4]; in [5]; with BCL2L11 (gene 10018)). Moreover, the compound was called inactive (in assay [6]; in [7]; with Caspase-3 (Homo sapiens); in assay [8]; in assay [9]; in assay [10]). The outcome (in assay [11]; in assay [12]; in the assay with CYP2C8 (gene 1558); in the assay with CYP2C9 (gene 1559); with CYP2E1 (gene 1571); with CYP4A11 (gene 1579)) was inactive. Also, in assay [13], the outcome was inactive.
In the case of `Oc1c(Cl)c(Cl)c(Cl)c(Cl)c1Cl`, the AC50 in assay [1] is 5.48 µM (active); in [4] it was 6.68 µM (active); in assay [5], 3.19 µM (active); with BCL2L11 (gene 10018) it was 6.24 µM (active); in assay [6], 3.95 µM (active); with Caspase-3 (Homo sapiens), 6.5 µM (active). In addition, the AC50 in assay [9] was 3.83 µM (active); in assay [10], 6.64 µM (active); in assay [11], 3.43 µM (active); in [12] it was 4.27 µM (active); with CYP2C8 (gene 1558) it was 4.44 µM (active); in the assay with CYP2C9 (gene 1559), 3.08 µM (active). In addition, the AC50 with CYP2E1 (gene 1571) is 1.94 µM (active); in the assay with CYP4A11 (gene 1579), 4.37 µM (active); in assay [13], 4.73 µM (active). Besides, the outcome in assay [2], in assay [3], in [7] and in assay [8] was inactive.

One may read the AC50 as the concentration giving half of the maximal activity seen.
